Legend:
Experiment in all cases: PBM binding z-score (relative to random genomic background probes); higher = stronger binding; sequences stand for … in GC…GCGATTGACAGCGTAGAATGAAGG
[1] = test system: PPARg:RXRa DBDmut IVT, anti-RXR (DBD mutation: RXRa K156A/R161A, NR concentration 270 nM, RXRa partner concentration 90 nM)
In short: (§1)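 On custom Agilent 4×180K arrays, double-stranded probes with 34-nt variable regions carried direct-repeat seeds, single-nucleotide variants, half-site ablations or random human genomic background. Ligand-free nuclear receptor dimers were applied for 1 h, and binding was read with antibodies against each partner (one per run). Binding z-scores come from regression-normalized fluorescence, with the random background probes as reference.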

[2] = test system: PPARg:RXRa IVT, anti-PPARg (NR concentration 270 nM, RXRa partner concentration 90 nM)
In short: as §1

[3] = test system: PPARg DBDmut:RXRa IVT, anti-PPARg (DBD mutation: PPARg1 K132A/R137A, NR concentration 270 nM, RXRa partner concentration 90 nM)
In short: as §1

[4] = test system: PPARg DBDmut IVT, anti-PPARg (DBD mutation: PPARg1 K132A/R137A, NR concentration 270 nM)
In short: as §1

[5] = test system: PPARg homodimer (NR concentration 180 nM)
In short: as §1

[6] = test system: PXR:RXRa (NR concentration 270 nM, RXRa partner concentration 90 nM)
In short: as §1

[7] = test system: PXR homodimer (NR concentration 270 nM)
In short: as §1

[8] = test system: RARa:RXR (NR concentration 270 nM, RXRa partner concentration 90 nM)
In short: as §1

[9] = test system: RARa homodimer (NR concentration 270 nM)
In short: as §1

[10] = test system: RARb:RXRa (NR concentration 270 nM, RXRa partner concentration 90 nM)
In short: as §1

Sequence	PBM binding z-score [1]	PBM binding z-score [2]	PBM binding z-score [3]	PBM binding z-score [4]	PBM binding z-score [5]	PBM binding z-score [6]	PBM binding z-score [7]	PBM binding z-score [8]	PBM binding z-score [9]	PBM binding z-score [10]
TCAAATAGGTAAAGGTGAAAGTCGAACGATATGA	3.65	3.47	1.88	0.968	2.04	1.17	0.187	1.93	0.988	2.28
ATCGAAAGGGCGAGGTGAGTATAGAGAAAGGGAA	-0.0167	0.793	0.764	0.945	0.793	0.415	0.345	0.69	0.319	2.09
CGAACTAGGTGAGAACAGGACAGTGAAGGATGAT	6.37	5.97	0.979	0.431	0.246	0.0752	0.241	0.486	0.275	0.285
AGTCAAAGTTCACTAGGGAACGTAAGATTCAGCT	0.937	3.63	0.753	0.755	2.24	3.94	2.56	2.71	0.63	4.57
AGAACGAGGGCAATGAGTAGATAGCACGGGTGGC	2.9	2.75	0.5	-0.201	0.383	0.323	0.226	0.413	0.137	2
CGTCCAAGGTCAAGGGTCAGTGAAGAGATGACGG	3.08	5.28	0.202	-0.0608	5	5.97	1.43	8.23	1.5	5.81
TCTTGTAAATCAATAGAGGTTAAGAAAGTGCGCT	2.07	0.72	0.946	0.876	0.652	2.65	0.467	1.72	0.812	1.13
ACTAGCAGGCCAAGTTTGGGTCACTTAAACAAAG	0.815	1.34	-0.398	-0.134	0.336	0.603	-0.404	1.6	-0.389	1.91
GCTAGTTGGTCAGTAAAAGGTCACAGACCGGTCG	1.25	3.03	-0.272	0.44	3.83	4.92	1.24	6.32	1.97	4.51
ATCTCTAGGTAAGAAGTTCAGTGAAAGAGAGGAC	1.18	1.29	0.696	1.32	1.05	0.898	1.32	0.518	0.598	1.49
AGTATGAGGTTACCAAAGATCAGGGAAACGCTTG	1.3	1.52	0.279	0.406	0.714	1.62	0.275	2.21	0.475	2.19
TAGTCTAGGTCATGGGCCAGTATACCACGCGAAC	5.8	6.96	3.12	2.31	2.49	1.57	0.209	2.78	0.751	3.95
GCGATTGGGGCAAAGCAGGTTACCATAAGGTTGG	2.25	1.69	-0.0926	-0.514	0.213	0.707	-0.215	1.13	0.0153	0.946
CCGAGTGGGTTATGGGGCATTCAGGCAACGGTGA	1.23	2.29	-0.951	-0.669	0.384	-0.309	0.21	0.0956	0.0265	0.461
CCTCCTGGGCCAAAAAGGTCATTGATGCCGATAA	-0.0525	1.53	-0.96	-0.947	2.51	4.62	2.5	4.44	0.621	3.9
TCGAGTAGGTTAGTCGTGGCATTCAGCCAACATA	2.28	1.66	-0.875	-1.07	-0.343	-0.558	-0.596	-0.421	-0.619	-0.00522
TAGCCAAGGTCATGGGCCAGTATACCACGCGAAC	1.56	3.66	0.971	1.48	2.86	4.24	0.572	4.73	0.369	5.36
TCTGCTAGGTCAACGATGGTAAGCTAATCTGCTA	4.18	4.18	0.49	-0.213	0.663	0.925	-1.17	1.92	-1	4.03
AGAATGAGGTTACCAAAGATCAGCGAAACGCTTG	4.05	3.33	1.77	0.58	0.597	1.32	-0.226	2.13	0.0511	2.08
AGAATGCGGTTATTAAGATCAGGGAATTGCGGTC	-0.161	0.143	-0.136	-0.574	-0.18	-0.396	0.0419	-0.457	0.329	-0.0684
AGTCAAAGTTCATCTAAGTAACGTAAGATATGCT	0.404	2.37	0.832	1.41	2.51	4.78	4.97	3.48	1.03	5.03
GATATAGGGTCAAGGCCAGAGTACGCGTATTGAT	4	4.64	1.73	1.98	3.01	4.14	0.146	4.91	1.13	4.62

Sequence	PBM binding z-score [1]	PBM binding z-score [2]	PBM binding z-score [3]	PBM binding z-score [4]	PBM binding z-score [5]	PBM binding z-score [6]	PBM binding z-score [7]	PBM binding z-score [8]	PBM binding z-score [9]	PBM binding z-score [10]
AGAACGAGGGCACGCTGAGTTGATGGCAGAGTAG	4.26	3.81	0.605	-0.669	0.179	1.13	-0.226	0.999	-0.371	2.38
TCGAGAAGGTTAGGGGCATTCAGAATGGCGTCGA	1.15	0.162	-1.01	-0.967	0.818	0.866	-0.0334	0.991	0.387	2.02
CCTACTGGGCCATAAGGTCATTGATATCAACGTT	4.4	5.28	0.506	0.0496	2.03	3.98	1.97	4.25	1.27	3.43
AGTCAAGGTTCATCTAGGTAACGTAAGATATGCT	1.12	3.01	1.11	1.06	1.29	2.48	1.61	2.88	0.372	2.99
GCGACTGGTGCATCAGCAGGTTACCATAACTTAA	-0.556	-0.572	-1.07	-0.356	-0.496	-0.248	-0.653	-0.046	-1.22	-0.228
TCTTGTAGATCAGCAGGTTAAGAACGCTGGCCAA	1.41	0.294	-0.675	-0.754	-0.66	-0.00865	-0.543	0.211	-0.75	0.0804
GCGACTGGGGCATCAGCAGGTTAGCATAACTTAA	3.62	2.57	-1.06	-1.09	-0.262	-0.392	-0.845	-0.492	-0.942	0.511
ATAGGTAGGTTAGCTGGGGTCATTCAGACTAGGC	2.88	2.9	1.18	0.716	3.23	6.38	4.41	5.88	1.73	3.2
GCTATTAGTTGAAAGGGCAACCGTATGATTCTCG	0.503	1.17	0.375	0.271	1.91	1	0.322	1.49	0.819	2.11
ATATGTAGGTTAAGGGTCACTCAGGTTGGTTCGC	7.97	8.15	1.94	2.59	3.56	5.09	1.94	6.1	2.24	3.95
CATATTAGTTGACCATAAGGGCAACCGAAGCTCG	0.59	1.02	1.7	1.43	1.42	0.825	0.678	1.19	1.93	1.8
GCTAGCAGGCCATCTGGGTCACTCAATGACGGGC	3	3.48	-0.603	-1.04	0.0368	0.27	-0.407	0.713	-0.51	1.67
TCTATTAGTTGATAAGGGCAACCGAAACAGCGGA	1.65	0.714	0.803	1.07	0.853	0.671	0.649	0.881	0.996	1.6
CTTCGGAGGACAACAGGAGGTCAGAGCTGCCAGA	0.0715	0.767	-2.3	-1.62	1.69	2.41	0.525	2.64	0.557	2.98
CGTCCAAGGTCATAGGAGGTCAGCGAAGACAGAT	3.34	4.77	0.336	-0.611	4.47	7.04	3.83	6.41	2.5	5.66
AGAATGAGGCTACCAAAGATCAGGGAAACGCTTG	1.61	0.854	0.153	-0.213	-0.49	-0.51	-0.439	-0.0885	-0.557	0.164
GCTAGGAGGCCATTTGGGTCACTCAATGACGGGC	1.91	2.38	-0.861	-0.88	0.287	1.21	1.1	1.04	-0.719	1.95
CTACCAAGGTGAACAAGGTCGATGATTACTATTC	2.72	2.64	0.547	0.654	0.419	1.43	0.443	1.63	0.548	1.95
ATCTCTAGGTAAGGTTCAGTGAAAGATCGATAGA	1.52	1.27	1.88	0.757	1.1	0.838	0.974	1.21	1.79	1.34
AATACAGGGTCATTGTAGGCCAGAGTACGCACAG	2.56	4.77	1.99	0.86	2.91	4.83	0.912	4.54	0.607	4.19
TCATATAGGTAATACCGGTGAAAGTCGGCATCTA	3.57	2.28	0.77	0.786	0.599	0.488	0.00655	1.01	0.792	0.224
TCAAGCAGGCCAGAGGGTCACTCAAGAGGTACGG	1.38	0.884	-1.19	-1.55	0.379	1.65	-0.357	2.52	-0.42	2.51
